Measurements taken from the OligoGym collection.

These sequences were tested against BCL7A (assay: pooled miR-30 sensor sort-seq; sequence = guide strand). Settings: shRNA.
Further: reference of the scale not given here.

| Sequence | sensor-assay potency score (higher = more potent) |
| --- | --- |
| TTCAGGAACATTTTGATTCTTC | -0.0367 |
| TTGTTTTTGTCATCAACCTTGG | -0.192 |
| TTCATCGAATGTTCCATCGAGG | -0.362 |
| TACTGCTGTACAACACACCAAA | -0.883 |
| ATAATGAACATTCCAAACCATG | -1.57 |
| TTCTCTGAGCTGTTCATCGAAT | -0.798 |
| TAACACACAACTCAAAGGGAGT | -1.29 |
| TTAGAAAATGGAATCCAGCAGA | -0.0728 |
| TATCGTTACATAGAGAAGTGGG | 0.305 |
| TTGTGGAATGTGTAGCCGCAGC | -1.01 |
| TACAGCAGCAACACAAATGGAA | -0.286 |
| TTTCTCTGAGCTGTTCATCGAA | -0.326 |
| TTTTGCAGTCTTGTCATTCTGC | 0.59 |
| TTGTACAAACCATATCTACTGA | -0.0617 |
| TTGATATCATCTTTGGCCCGGC | -0.0024 |
| TAGTAGTTCTGTTCGCACCCAA | 0.392 |
| TAGGGATGTGTCACCAACGGTC | -0.791 |
| TGAGCCACACTTCTCGTCCTTG | -0.721 |
| TTGAAATTCAGGAACATTTTGA | -0.466 |
| ATTCTGACCACTGCGATCCTGC | -0.637 |

What follows are sequences tested against BDH2 in the same assay as above. Settings: shRNA.

| Sequence | sensor-assay potency score (higher = more potent) |
| --- | --- |
| TTAAAGAGAACATCAAGTCTCT | 0.782 |
| TTACATAAGCAGATTCATCAGA | 0.11 |
| TTTGTTTCTTCTTTGTGACATC | -0.953 |
| TTCTTTCTTGTAGAGATGGCGT | -0.55 |
| TTGGACTCATTAATGTCTGTGG | -0.0604 |
| TTGGTTGTGCTGTACACACATC | -1.05 |
| TAATATTGCCAGATTTCTGAGC | -0.452 |
| AAACTGATCAATTTGTTTCTTC | 0.524 |
| TTCACAACTCCTTTGACGCTGG | 0.0987 |
| TTGATCATCAGGTACATGCTGC | 0.603 |
| TATTGCCAGATTTCTGAGCAAG | -1.16 |
| TTCCATGATGGACAAAACCAGC | -1.2 |

These sequences were tested against BEST2 in the same assay as above. Settings: shRNA.

| Sequence | sensor-assay potency score (higher = more potent) |
| --- | --- |
| AAGCGCTTGAACACCGCGGTGC | 0.183 |
| TTAAGGGCGCTGTTGTCGCGGA | -1.06 |
| TAGTGAAAGAGCATTCCACATT | -0.946 |
| TGGAACTGCATGTCTTCTTTGG | -0.925 |
| TTCAGGTTTTCAAACTTCTTGC | -0.208 |
| TAGCGCATGAGTGTGCGCCGGT | -0.558 |
| AACTTCTTGCGCTCCTCGCGGG | -0.5 |
| ATACATCTCGTCCACTGCCAGC | -1.42 |
